SARS PLP yeast: SARS-CoV PLP inhibition in yeast. S. cerevisiae expressing SARS-CoV PLpro, growth rescue. Potency, µM (doses to about 32.9 µM), for inactives: at the highest dose activity, positive = growth rescue, actives largely listed as activators. 330,000 compounds, 0.19% hits; calls by dose curve; also: 0% is about no effect; nearly all actives have a fitted effect of over 55% in size
Pf growth 48h: P. falciparum growth inhibition at 48 hours (one generation) | P. falciparum luciferase growth in erythrocytes, 48 h | Potency, µM (doses to about 28.7 µM), inactives show top-dose activity change, negative = inhibition, actives largely listed as inhibitors | 310,000 compounds, 5.9% hits | AID 504832; also: % is scaled to controls: 0 for no effect and ±100 for the full control effect
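First compound was added to culture medium, then infected red cells at 0.1% parasitemia and 2% hematocrit (final). After incubation at 37 C under 5% CO2, luciferase detection reagent was dispensed and light output recorded.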
Pf growth 96h: P. falciparum growth inhibition at 96 hours | P. falciparum luciferase reporter growth, 96 h | Potency, µM (top dose mostly 28.7 µM), inactives show at the top dose activity change, negative = inhibition, most hits filed as inhibitors | 320,000 compounds, 6.9% hits | AID 504834; also: % is scaled to controls: 0 for no effect and ±100 for the full control effect
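96 h incubation, 37 C, 5% CO2, of luciferase-reporter P. falciparum-infected RBCs (2% hematocrit, 0.05% parasitemia final) with test compounds; endpoint luminescence.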
AMA1-RON2 inh: AMA1-RON2 (P. falciparum) interaction inhibition; AlphaScreen AMA1-biotinylated RON2 peptide binding; 360,000 compounds, 0.2% hits; Potency, µM (series often up to 58.2 µM), inactives show at the highest dose activity change, negative = inhibition, actives largely listed as inhibitors;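 also: 0% = vehicle wells and -100% = peptide control; nearly all actives have a fitted effect of over 45% in size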
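AMA1 (3D7) with his tag at 25 nM final met compounds first, then biotinylated RON2 peptide at 25 nM; detection used donor plus acceptor beads, 10 µg/mL apiece, read by AlphaScreen after 30 min at room temperature.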
Active calls of the source: *; i = inactive; ? = inconclusive; . = not tested or not shown; [ ] = another dose, or the depositor's remark. This is a sample that favours compounds with a hit; in the whole collection about 9.4% have one here. Unless noted, calls follow the shape of the dose curve; as a rule, active = well fitted curve in the direction sought with a large enough effect; inconclusive = small, poorly fitted or top-dose-only effect, or another doubt; inactive = no such curve, though single readings can be large; an effect the other way counts as inactive or inconclusive. Potency is read from the fitted curve at half-maximal effect.

SMILES	SARS PLP yeast	Pf growth 48h	Pf growth 96h	AMA1-RON2 inh
[O-]/[N+](=C\c1ccc(F)cc1)c1ccccc1	-12%	33%	.	-3%
Brc1ccc(OCc2ccccc2)c(CNCC2CCCO2)c1 (stereo not drawn)	0%	-5%	33%	1%
COCCOC(=O)c1[nH]c2c(c1C)C(=O)CC(c1ccc(N(C)C)cc1)C2 (stereo not drawn)	5%	12µM*	?	-22%
N#C/C(=C\c1c[nH]c2ccccc12)C(N)=O	4%	28%	20%	-1%
C[CH2][Hg][S]c1ccccc1C(=O)O	.	1.9µM*	1.2µM*	45%
CC(C)[C@@H](C(=O)NC1CC1)N1C(=O)N2CCc3c([nH]c4ccccc34)[C@@]2(C)C1=O	7%	?	?	0%
CC1=C(C(=O)OC(C)C)C(c2ccncc2)n2ncnc2N1 (stereo not drawn)	.	-2%	.	3%
CCCCn1c(N)c(N(Cc2ccccc2OC)C(=O)c2ccc(N3CCCC3=O)cc2)c(=O)[nH]c1=O	-3%	-20%	?	-16%
CCOc1nc(NCc2ccco2)nc(Nc2ccc(OC)cc2)n1	-4%	-19%	.	-9%
Cc1occc1-c1nnc(SCC(=O)N2CCOCC2)n1Cc1ccco1	2%	9%	0%	5%
O=C(NCCCN1CCOCC1)c1ccccc1N1C(=O)[C@@H]2Cc3c([nH]c4ccccc34)C(c3cccc(Cl)c3)N2C1=O (stereo partly drawn)	6%	?	9.3µM*	-29%
CC(C)N(C(=O)CSc1nnc(-c2cc3ccccc3cc2O)n1Cc1ccco1)C(C)C	-5%	2.1µM*	35%	22%
Cc1nn(CCC#N)c(C)c1Oc1ccccc1O	-5%	69%	-9%	-6%
CCOCCCn1c(=N)c(C(=O)NCc2ccc3c(c2)OCO3)cc2c(=O)n3cccc(C)c3nc21	6%	1µM*	12%	-12%
COc1cc(C2CC(=O)N(CC(=O)NCc3ccco3)c3ccccc3S2)cc(OC)c1OC (stereo not drawn)	2%	10µM*	85%	0%
CN1C[C@H](CO)C=C2c3cccc4[nH]cc(c34)C[C@H]21	0%	?	?	25%
COc1ccc(-c2ccc(OC)cc2)cc1	11%	?	82%	10%
Clc1ccc(-c2nnc(N3CCCC3)nn2)cc1	0%	0.37µM*	0.59µM*	-17%
COc1cc(Cl)c(CN2CCC(CCC(=O)NC3CC3)CC2)cc1OC	2%	0%	?	-1%
COc1ccc(-n2nc3c(c2NC(=O)CCl)CSC3)cc1	-3%	0.74µM*	?	1%
O=S(=O)(O)c1ccc2c(N=Nc3ccc(S(=O)(=O)O)c4ccccc34)c(O)c(S(=O)(=O)O)cc2c1	.	3%	23%	.
Cc1sc2nc(CN3CCN(c4ccc(O)cc4)CC3)[nH]c(=O)c2c1C	-1%	?	12µM*	19%
COc1ccc(-c2cc(=O)c3c(OC)c(OC)c(OC)cc3o2)cc1	-1%	?	12µM*	-6%
Cc1nn(-c2ccccc2)c(C)c1/C=N/n1cnnc1	-1%	-9%	?	0%
Cc1c(CCC(=O)O)c(=O)oc2cc3occ(-c4ccc(F)cc4)c3cc12	-9%	-18%	.	0%
SMILES	SARS PLP yeast	Pf growth 48h	Pf growth 96h	AMA1-RON2 inh
CCCc1nnc(NC(=O)c2ccc(S(=O)(=O)N(C)c3ccccc3OC)cc2)s1	-4%	10µM*	13µM*	-12%
CC(C)(C)Nc1nc(Cl)nc(NC2CCCCC2)n1	-1%	-19%	13µM*	1%
COc1ccc(N/C=C\C(=O)c2ccc(Br)cc2)cc1OC	?	71%	1.9µM*	-7%[2.32 µM]
CC1(C)CC(=O)c2c(oc3cc(O)c(O)cc23)C1	-3%	.	58%	1.6µM*
NC(=O)COC(=O)c1c2c(nc3ccccc13)CCCC2	-1%	5%	-20%	-20%
COc1cc2c(cc1N)-c1ccc(N)cc1C2	.	.	.	4µM*
CCN1CCN(Cc2ccc(NC(=O)c3cc(NC(=O)c4cnnc5ccccc45)cc(OC)c3)cc2C(F)(F)F)CC1	0%	2.3µM*	2.9µM*	-25%
COc1cccc2c(=O)c(SC(F)(F)C(F)C(F)(F)F)c(C)[nH]c12 (stereo not drawn)	-8%	6.6µM*	3.7µM*	4%
O=c1c2ccccc2nc(/C=C/c2c[nH]c3ccccc23)n1-c1ccc([N+](=O)[O-])cc1	13%	?	81%	1%[2.32 µM]
COc1ccc(CN2CCCC(CNC(=O)c3ccc(F)cc3)C2)c(F)c1 (stereo not drawn)	0%	-25%	1.9µM*	7%
COc1ccc(C(=O)OCc2cc(C)ccc2C)cc1S(=O)(=O)N1CCCC1	-10%	7.4µM*	10µM*	-7%[11.6 µM]
COc1ccc(C(=N/O)/C(=N/O)c2ccc(OC)cc2)cc1	0%	-4%	-3%	-2%
O=C(Nc1c(Cl)cc(Cl)cc1C(=O)NCc1cccnc1)c1ccc(Cl)cc1Cl	1%	1.5µM*	18%	-1%
COC(=O)NCC(c1ccc2c(c1)OCO2)N1CCN(c2ccccc2)CC1 (stereo not drawn)	1%	7%	5%	-4%
Cc1ccc(SCc2nn(C)c(Cl)c2C=O)cc1	-7%	66%	-4%	16%
CC1Cc2ccccc2N1C(=O)Cn1c(=O)oc2cc(S(=O)(=O)NC3CCCC3)ccc21 (stereo not drawn)	8%	.	-2%	3%
OC(CN1CCN(c2ccccn2)CC1)Cn1c2ccc(Cl)cc2c2cc(Cl)ccc21 (stereo not drawn)	-18%	1.7µM*	.	-4%
COc1ccc(CN2C(=O)C(O)(CC(=O)c3ccc4c(c3)OCO4)c3ccccc32)cc1OC (stereo not drawn)	2%	.	5.9µM*	-6%
CCCCOCCCNc1ncnc2c1[nH]c1ccccc12	-9%	7.4µM*	.	15%
Cn1c([N+](=O)[O-])cnc1COC(N)=O	0%	11%	10%	0%
O=C(NCCS(=O)(=O)N1CCN(c2ccccc2F)CC1)c1cc(=O)c2ccccc2o1	0%	-1%	178%	-11%
O=C(O)CCn1ncc2ccccc2c1=O	-1%	18%	-14%	3%
O=C(N/N=C/C=C/c1ccco1)c1ccccc1Cl	1%	19%	-5%	53%
O=C(C1CCCCC1)N1CC(=O)N2CCc3ccccc3[C@@H]2C1	.	-12%	?	.
Cc1ccc(Cl)c2c1NC(=O)C2(O)CC(=O)c1ccccc1O (stereo not drawn)	1%	-28%	9.3µM*	0%
COc1ccc(CNC(=O)C[C@H]2C(=O)N(C3CCCCC3)C[C@@H]2Cc2ccccc2)cc1	-5%	-8%	12µM*	-4%
CCOC(=O)C(CCCCC(NC(C)=O)(C(=O)OCC)C(=O)OCC)(NC(C)=O)C(=O)OCC	1%	9%	31%	0%
Cc1ccc(N(C)S(=O)(=O)c2ccc(-c3ccc(=O)[nH]n3)s2)cc1C	2%	6%	16%	1%
